Inconclusive results are not listed. Active and inactive are the calls of the source. Unless noted, calls come from the whole dose curve; as a rule, active = well fitted curve in the direction sought with a large enough effect in the repeat runs; inconclusive = weak or mixed curves; inactive = no such curve, though single readings can be large; an effect the other way counts as inactive or inconclusive.

A short description of experiment [1]: qHTS assay for small molecule agonists of the p53 signaling pathway (AID 651631; calls by dose curve; note: nearly all actives have a fitted effect of over 15% in size; note: potency is the fitted concentration of half-maximal effect). The method in brief: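 Agonist mode screen using a stably integrated beta-lactamase gene under p53 response elements in HCT-116 cells. Compound exposure lasts 16 h at 37 °C; fluorescence intensity is measured following 2 h FRET substrate loading.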
Experiment [2] in a line: qHTS assay for small molecules that induce genotoxicity in human embryonic kidney cells expressing luciferase-tagged ATAD5 (AID 651632). Note: nearly all actives have a fitted effect of over 15% in size. The method in brief: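 Cells were seeded at 2,000 per well, dosed with compound, and incubated 16 hr at 37C in 5% CO2. Luciferase activity was then quantified after a 30 min room-temperature incubation with Amplite.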
Background: In qHTS, concentration-response curves come from the screen itself.

Experiment [3] is described as follows: qHTS assay for small molecule agonists of the p53 signaling pathway - cell viability (AID 651633; calls by dose curve; note: nearly all actives have a fitted effect of over 30% in size; note: potency is the fitted concentration of half-maximal effect). In outline:
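Viability counter-read: CellTiter-Glo luminescence (30 min, room temperature) in the same p53RE-bla plates. These plates had been exposed to compounds for 16 h at 37 C.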

The nature of experiment [4]: qHTS assay for small molecules that induce genotoxicity in human embryonic kidney cells expressing luciferase-tagged ATAD5 - cell viability (AID 651634; calls by dose curve; note: nearly all actives have a fitted effect of over 25% in size; note: potency is the fitted concentration of half-maximal effect). The method in brief:
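Cells (HEK293T, luciferase-tagged ATAD5) are seeded at 2,000 per well, dosed with compound or DMSO vehicle, and incubated 15.5 hr at 37C and 5% CO2. CellTiter-Fluor is added for 30 min before fluorescence is measured.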

Experiment [5] is described as follows: qHTS assay for small molecule disruptors of the mitochondrial membrane potential - cell viability (AID 720634; calls by dose curve; note: nearly all actives have a fitted effect of over 20% in size; note: potency is the fitted concentration of half-maximal effect). The method in brief: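 Cytotoxicity was measured by ATP quantitation in HepG2 wells that had first been treated with compound for 1 hr and stained with m-MPI dye; CellTiter-Glo incubation was 30 min at room temperature.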
The nature of experiment [6]: qHTS assay to test for compound auto fluorescence at 590 nm (red) in HepG2 cells (AID 720674). In outline:
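We screened compounds on adherent HepG2 cells, incubating them for an hour at 37 C in 5% CO2 before reading emission at 590 nm under 540 nm excitation; values reflect equivalence to Rose Bengal sodium fluorescence.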

A short description of experiment [7]: qHTS assay to test for compound auto fluorescence at 535 nm (green) in HepG2 cells (AID 720675).
Experiment [8] is described as follows: qHTS assay to test for compound auto fluorescence at 460 nm (blue) in HEK293 cells (AID 720678). In outline: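 HEK293 cells (2,000 per well, medium with 10% dialyzed FBS) attached for 4-5 hr at 37C, then received compound and stood overnight at 37C, 5% CO2. Blue fluorescence was read at Ex/Em 405/460 nm and expressed relative to triamterene.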
Experiment [9] can be described thus: qHTS assay to test for compound auto fluorescence at 590 nm (red) in HEK293 cells (AID 720679). In outline:
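HEK293 cells (2,000/well, medium with 10% dialyzed FBS) attached for 4-5 hr at 37C, received 23 nL compound and were incubated overnight at 37C, 5% CO2. Red fluorescence was then read at 540/590nm Ex/Em, referenced to Rose Bengal sodium.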

Experiment [10] can be described thus: qHTS assay to test for compound auto fluorescence at 535 nm (green) in HEK293 cells (AID 720680).
A short description of experiment [11]: qHTS assay to test for compound auto fluorescence at 460 nm (blue) in HEK293 cell free culture (AID 720681). The method in brief: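 Blue fluorescence (Ex 405/Em 460 nm, triamterene-equivalent) was read immediately after pin transfer of compound or DMSO into medium (DMEM, 10% FBS) without cells.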
Experiment [12] is described as follows: qHTS assay to test for compound auto fluorescence at 535 nm (green) in HEK293 cell free culture (AID 720682). In outline:
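No cells present: wells hold DMEM supplemented with 10% FBS, into which compound or vehicle is pinned. Green emission is then recorded (485 nm excitation, 535 nm emission) and scaled to fluorescein.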

Experiment [13] can be described thus: qHTS assay to test for compound auto fluorescence at 590 nm (red) in HEK293 cell free culture (AID 720683). In outline:
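Red-channel autofluorescence of compounds in culture medium (DMEM, 10% FBS), no cells, measured at 540/590 nm. Rose Bengal sodium is the reference fluorophore for equivalence.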

Experiment [14] in a line: qHTS assay to test for compound auto fluorescence at 590 nm (red) in HepG2 cell free culture (AID 720684). In outline: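 No cells present: MEM + 10% FBS only. Compound pinned in, red label read (540/590 nm). Activity = fluorescence equivalent to Rose Bengal sodium.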
Experiment [15] is described as follows: qHTS assay to test for compound auto fluorescence at 460 nm (blue) in HepG2 cell free culture (AID 720685). The method in brief:
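Cell-free plates of MEM plus 10% FBS received 23 nL compound or DMSO vehicle; blue-channel (405/460 nm) intensity scored against triamterene as reference fluorophore.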

Experiment [16] in a line: qHTS assay to test for compound auto fluorescence at 535 nm (green) in HepG2 cell free culture (AID 720686).
Experiment [17] can be described thus: qHTS assay to test for compound auto fluorescence at 460 nm (blue) in HepG2 cells (AID 720687). The method in brief:
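Blue-channel autofluorescence (Ex/Em 405/460 nm, triamterene-equivalent) was measured after 1 hr compound exposure at 37 C, 5% CO2. Cells were HepG2, plated overnight at 37 C in MEM plus 10% FBS.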

For experiment [18], the target named is Glucocorticoid receptor (Homo sapiens) (UniProt P04150). Kind of experiment: qHTS assay to identify small molecule antagonists of the glucocorticoid receptor (GR) signaling pathway (AID 720692; active = well fitted inhibition curve with a large enough effect in the signal ratio in the repeat runs, not every such curve was filed as active; the % refers to the signal ratio). In outline:
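Antagonism was scored as loss of dexamethasone-driven (5 nM final) reporter signal in HeLa cells bearing a glucocorticoid response element–beta-lactamase construct, after 18 h compound exposure at 37 C and 2 h FRET substrate loading.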

Experiment [19] is described as follows: qHTS assay for small molecule disruptors of the mitochondrial membrane potential (AID 720635). Note: potency is the fitted concentration of half-maximal effect. In outline: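 Mitochondrial membrane potential tracked with Mito-MPS dye, red aggregates (ex 540/em 590 nm) against green monomers (ex 490/em 535 nm). Compound treatment 1 hr at 37C, dye 30 min in HepG2.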

Chain of Glucocorticoid receptor (Homo sapiens) (P04150 whole entry, looked up): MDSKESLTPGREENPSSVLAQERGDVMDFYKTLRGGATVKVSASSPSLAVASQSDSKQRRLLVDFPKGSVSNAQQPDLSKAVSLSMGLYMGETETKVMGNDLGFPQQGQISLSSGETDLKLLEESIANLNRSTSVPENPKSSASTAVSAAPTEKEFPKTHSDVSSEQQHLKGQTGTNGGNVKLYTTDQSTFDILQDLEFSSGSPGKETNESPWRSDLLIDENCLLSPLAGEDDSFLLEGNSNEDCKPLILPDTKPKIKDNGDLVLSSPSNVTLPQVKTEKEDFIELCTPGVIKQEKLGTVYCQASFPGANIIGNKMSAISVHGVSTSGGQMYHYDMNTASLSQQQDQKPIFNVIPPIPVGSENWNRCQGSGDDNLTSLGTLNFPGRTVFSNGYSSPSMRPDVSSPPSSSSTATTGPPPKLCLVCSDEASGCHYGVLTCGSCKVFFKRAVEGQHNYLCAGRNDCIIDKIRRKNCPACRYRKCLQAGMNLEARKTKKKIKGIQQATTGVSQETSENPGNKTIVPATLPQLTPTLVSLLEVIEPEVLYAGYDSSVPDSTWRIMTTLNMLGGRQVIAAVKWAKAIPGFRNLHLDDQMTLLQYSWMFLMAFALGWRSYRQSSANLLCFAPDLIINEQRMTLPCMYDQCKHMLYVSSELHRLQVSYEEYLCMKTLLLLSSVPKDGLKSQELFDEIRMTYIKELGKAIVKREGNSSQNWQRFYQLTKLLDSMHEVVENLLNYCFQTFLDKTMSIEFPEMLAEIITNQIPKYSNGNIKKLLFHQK

Consider `C=CC(=C)CCC=C(C)C`, for which the Potency result in experiment [1], in experiment [2], in [3], in experiment [4], in experiment [5] and in experiment [6] was “inactive” throughout. In addition, the Potency entry in experiment [7], in experiment [8], in [9], in experiment [10], in experiment [11] and in experiment [12] was “inactive” in each case. Also, the Potency result in experiment [13], in experiment [14], in [15], in experiment [16], in experiment [17] and in experiment [18] was “inactive” each time.

With `CC1CCCNC1` (stereo not drawn), the Potency entry in [1], in experiment [2], in experiment [3], in [4], in experiment [5] and in experiment [6] was “inactive” throughout. The Potency entry in experiment [7], in experiment [8], in experiment [9], in experiment [10], in experiment [11] and in experiment [12] was “inactive” throughout. Also, the Potency result in [14], in experiment [15], in experiment [16], in experiment [17] and in experiment [18] was “inactive” throughout.

On to `C=C1C(C)(C)[C@@]2(Cl)C(Cl)[C@]1(Cl)C(Cl)(Cl)C2(Cl)Cl` (stereo partly drawn), for which the Potency result in experiment [2], in experiment [4], in experiment [5], in experiment [6], in [7] and in [8] was “inactive” throughout. The Potency entry in [9], in experiment [10], in experiment [11], in experiment [12], in experiment [13] and in experiment [14] was “inactive” each time. The Potency entry in [15], in experiment [16] and in [17] was “inactive” in each case. In addition, the Potency was 67.3 µM (active) in [3] and 12 µM (active) in experiment [19].

Regarding `O=C(Nc1ccc(Cl)cc1)Nc1ccc(Cl)c(C(F)(F)F)c1`, the Potency result in [2], in [6], in experiment [7], in experiment [8], in experiment [9] and in experiment [10] was “inactive” each time. In addition, the Potency result in [11], in [12], in experiment [13], in experiment [14], in experiment [15] and in experiment [16] was “inactive” each time. For the same compound, the Potency result in experiment [17] is “inactive”. Moreover, the Potency was 26.6 µM (active) in experiment [3], 13.3 µM (active) in experiment [4], 1.5 µM (active) in experiment [5] and 0.596 µM (active) in experiment [19].

Turning to `ClC/C=C\CCl`, the Potency entry in experiment [2], in [3], in experiment [4], in experiment [5], in experiment [19] and in [6] was “inactive” in each case. Moreover, the Potency result in [7], in experiment [8], in experiment [9], in experiment [10], in [11] and in experiment [12] was “inactive” throughout. For the same compound, the Potency result in experiment [13], in [14], in experiment [15], in experiment [16] and in experiment [17] was “inactive” each time.

As for `NC(=O)c1ccccc1N`, the Potency entry in [1], in experiment [2], in experiment [3], in experiment [4], in experiment [5] and in [6] was “inactive” in each case. Also, the Potency result in experiment [7], in experiment [8], in experiment [9], in [11], in experiment [12] and in [15] was “inactive” each time. Further, the Potency entry in experiment [16] and in [17] was “inactive” each time.

Turning to `CC(O)C#CC(C)O` (stereo not drawn), the Potency entry in experiment [1], in [4], in experiment [5], in experiment [6], in experiment [7] and in experiment [8] was “inactive” throughout. The Potency result in experiment [9], in [10], in [11], in experiment [12], in experiment [14] and in experiment [16] was “inactive” each time. In addition, the Potency result in [17] was “inactive”.

On to `CCC(C)c1cc([N+](=O)[O-])cc([N+](=O)[O-])c1OC(=O)OC(C)C` (stereo not drawn), for which the Potency is 30.6 µM (active) in experiment [1], 61.1 µM (active) in experiment [4], 21.7 µM (active) in [5] and 3.06 µM (active) in experiment [19]. Moreover, the Potency result in [2], in [6], in experiment [7], in experiment [8], in experiment [9] and in experiment [10] was “inactive” each time. Besides, the Potency entry in experiment [11], in experiment [12], in experiment [13], in experiment [16] and in [17] was “inactive” in each case.

The values are drawn from PubChem BioAssay (Tox21).
